Laboratory results: PubChem BioAssay (NCI)
About 79,000 compounds went through this panel and 15% of them were active in at least one assay; those are over-represented in the sample as a whole. The source made the active and inactive calls. Cut-off read from the data, not from the text of the source: active = growth inhibition above about 70%; inactive = the rest.

assay: NCI Yeast Anticancer Drug Screen. Data for the rad50 strain (AID 155);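 note: 0% = growth of vehicle-only cultures of the same strain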; settings: S. cerevisiae rad50 strain growth inhibition; at 50.0 µM; active compounds read high
Procedure, shortened: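 DNA repair mutant yeast, compound exposure, growth read-out; inhibition is taken relative to vehicle.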

| SMILES | growth inhibition |
| --- | --- |
| CCCn1c(C)nc2c(N)cc(C)cc21 | -5.9% (inactive) |
| CCOC(=O)Nc1cccc(Cl)c1 | 10.9% (inactive) |
| CCC[CH2][Ge]([CH2]CCC)([CH2]CCC)[n]1ccc2ccccc21 | 24% (inactive) |
| CC(C)C(C(=O)O)N(CC1(O)OCC(O)C(O)C1O)N=O (stereo not given) | -0.2% (inactive) |
| COc1ccc(C2(C)OCCCC2([NH-])C[NH-])cc1.[Cl][Pt+2][Cl] (stereo not given) | 10.9% (inactive) |
| CCCC#CCN(C(C)C)C(C)C | -12.4% (inactive) |
| Cc1ccc(SCC(CF)OCn2cc(F)c(=O)[nH]c2=O)cc1 (stereo not given) | -7.85% (inactive) |
| Nc1nc(Cc2ccccc2)c(-c2ccccc2)c(-c2nc(N)nc(Cc3ccccc3)c2-c2ccccc2)n1 | -9.6% (inactive) |
| O=C1Oc2ccccc2C(=O)Oc2ccccc2C(=O)Oc2ccccc2C(=O)Oc2ccccc21 | -43.7% (inactive) |
| O=C1OI(=O)(O)c2ccccc21 (stereo not given) | -4.35% (inactive) |
| O=C(COc1ccccc1)OC1CCCCC1C1CCCCC1 (stereo not given) | 13.2% (inactive) |
| O=C(O)c1ccc2sc3ccccc3c(=O)c2c1 | 14.9% (inactive) |
| COc1ccccc1NC(=O)C(/C=N/C(N)=S)=C(\C)O | -20.1% (inactive) |
| CCOC(=O)N[C@@H]1C(CC(=O)OC)O[C@H]2OC(C)(C)O[C@H]21 (stereo not given in full) | 18.1% (inactive) |
| CN1CCN(C(=O)/C(=C/c2ccccc2)NC(=O)c2ccccc2)CC1 | -6.8% (inactive) |
| CC(c1ccccc1)C(C)c1ccccc1 (stereo not given) | 12.7% (inactive) |
| c1ccc(N=C2CCCCCC2)cc1 | -1.85% (inactive) |
| CCCC(=O)C(C)(C)C | 18.2% (inactive) |
| C=CC(=O)OCCOCCOC | -21.1% (inactive) |
| CN(C)S(=O)(=O)C(C(N)=O)c1ccccc1 (stereo not given) | -8.75% (inactive) |

| SMILES | growth inhibition |
| --- | --- |
| O=c1oc2ccccc2c2ccccc12 | -2.8% (inactive) |
| CS(=O)(=O)CCC(Nc1ccc([N+](=O)[O-])cc1[N+](=O)[O-])C(=O)O (stereo not given) | 4.7% (inactive) |
| NC(CSC(c1ccccc1)(c1ccccc1)c1ccc(C(=O)O)cc1)C(=O)O (stereo not given) | 54.2% (inactive) |
| Brc1cc(Br)c2c(c1)CN(C1CCCCC1)CO2 (tested in a mixture with another compound) | -0.15% (inactive) |
| Cc1n(CC(=O)c2ccccc2)nc2sc(N)n[n+]12 | -50% (inactive) |
| COc1ccc(NC(=O)C(=O)Cc2nc3ccc([N+](=O)[O-])cc3[nH]c2=O)c(OC)c1 | 9.85% (inactive) |
| COC(=O)CCc1cc(=O)oc2c3c(cc(OC)c12)OC1OC(=O)CC31 (stereo not given) | -24% (inactive) |
| O=C1C2C3(CCl)C1C23CCl (stereo not given) | 23.9% (inactive) |
| N#Cc1cn(Cc2ccccc2)c2ccccc2c1=O | -0.3% (inactive) |
| O=[N+]([O-])c1cc(C(F)(F)F)ccc1F | -16% (inactive) |
| CCOC(=O)Cc1cccnc1N | -3.15% (inactive) |
| CN1CCCC2[C@@H]3CCC4=C(O)C(=O)CC[C@]4(C)C3CC[C@@]21C (stereo not given in full) | 9.05% (inactive) |
| c1ccc(B2OCC(C3OB(c4ccccc4)OC4COB(c5ccccc5)OC43)O2)cc1 (stereo not given) | 32.5% (inactive) |
| COc1ccc(/C=C2/SC(=Nc3ccccc3)N(NC(=O)Cc3ccccc3)C2=O)cc1 | -22.7% (inactive) |
| O=C(CC(=O)N(C(=O)/C=C\c1ccccc1)c1ccc(Cl)cc1)N1N=C(c2ccccc2)C(N=Nc2cccc([N+](=O)[O-])c2)C1=O (stereo not given) | 7.5% (inactive) |
| OCc1ccccc1O | -1.7% (inactive) |
| CCN(CC)CCSc1cc(C)c2ccc(N)nc2n1 | -5.65% (inactive) |
| CC(CN(C)C)C(=O)c1ccccc1C(=O)O (stereo not given) | -44.9% (inactive) |
| CC(C)c1ccc(C(=O)OCCBr)cc1 | 18.7% (inactive) |
| O=C1/C(=C/c2ccccc2)CCCC/C1=C\c1ccccc1 | 27.9% (inactive) |

assay: NCI Yeast Anticancer Drug Screen. Data for the mec2-1 strain (AID 157); settings: S. cerevisiae mec2-1 strain, at 50.0 µM, active compounds read high
Procedure, shortened: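 Vehicle-treated cultures served as reference for growth inhibition of compound-exposed mec2-1 yeast.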

| SMILES | growth inhibition |
| --- | --- |
| CCCn1c(C)nc2c(N)cc(C)cc21 | -2.9% (inactive) |
| CCOC(=O)Nc1cccc(Cl)c1 | -2.45% (inactive) |
| CCC[CH2][Ge]([CH2]CCC)([CH2]CCC)[n]1ccc2ccccc21 | 31.2% (inactive) |
| CC(C)C(C(=O)O)N(CC1(O)OCC(O)C(O)C1O)N=O (stereo not given) | -18.4% (inactive) |
| COc1ccc(C2(C)OCCCC2([NH-])C[NH-])cc1.[Cl][Pt+2][Cl] (stereo not given) | -3.15% (inactive) |
| CCCC#CCN(C(C)C)C(C)C | 1.65% (inactive) |
| Cc1ccc(SCC(CF)OCn2cc(F)c(=O)[nH]c2=O)cc1 (stereo not given) | -13% (inactive) |
| Nc1nc(Cc2ccccc2)c(-c2ccccc2)c(-c2nc(N)nc(Cc3ccccc3)c2-c2ccccc2)n1 | 14.4% (inactive) |
| O=C1Oc2ccccc2C(=O)Oc2ccccc2C(=O)Oc2ccccc2C(=O)Oc2ccccc21 | -38.6% (inactive) |
| O=C1OI(=O)(O)c2ccccc21 (stereo not given) | -5.95% (inactive) |
| O=C(COc1ccccc1)OC1CCCCC1C1CCCCC1 (stereo not given) | 13% (inactive) |
| O=C(O)c1ccc2sc3ccccc3c(=O)c2c1 | 32.8% (inactive) |
| COc1ccccc1NC(=O)C(/C=N/C(N)=S)=C(\C)O | -6.5% (inactive) |
| CCOC(=O)N[C@@H]1C(CC(=O)OC)O[C@H]2OC(C)(C)O[C@H]21 (stereo not given in full) | -7.2% (inactive) |
| CN1CCN(C(=O)/C(=C/c2ccccc2)NC(=O)c2ccccc2)CC1 | 4% (inactive) |
| CC(c1ccccc1)C(C)c1ccccc1 (stereo not given) | -10.2% (inactive) |
| c1ccc(N=C2CCCCCC2)cc1 | 14.2% (inactive) |
| CCCC(=O)C(C)(C)C | -12.4% (inactive) |
| C=CC(=O)OCCOCCOC | -15.9% (inactive) |
| CN(C)S(=O)(=O)C(C(N)=O)c1ccccc1 (stereo not given) | 10.6% (inactive) |

| SMILES | growth inhibition |
| --- | --- |
| O=c1oc2ccccc2c2ccccc12 | -9.55% (inactive) |
| CS(=O)(=O)CCC(Nc1ccc([N+](=O)[O-])cc1[N+](=O)[O-])C(=O)O (stereo not given) | 6.1% (inactive) |
| NC(CSC(c1ccccc1)(c1ccccc1)c1ccc(C(=O)O)cc1)C(=O)O (stereo not given) | -4.1% (inactive) |
| Brc1cc(Br)c2c(c1)CN(C1CCCCC1)CO2 (tested in a mixture with another compound) | 3.85% (inactive) |
| Cc1n(CC(=O)c2ccccc2)nc2sc(N)n[n+]12 | -23.9% (inactive) |
| COc1ccc(NC(=O)C(=O)Cc2nc3ccc([N+](=O)[O-])cc3[nH]c2=O)c(OC)c1 | 14.7% (inactive) |
| COC(=O)CCc1cc(=O)oc2c3c(cc(OC)c12)OC1OC(=O)CC31 (stereo not given) | -22.3% (inactive) |
| O=C1C2C3(CCl)C1C23CCl (stereo not given) | 46.6% (inactive) |
| N#Cc1cn(Cc2ccccc2)c2ccccc2c1=O | -3.15% (inactive) |
| O=[N+]([O-])c1cc(C(F)(F)F)ccc1F | -15.2% (inactive) |
| CCOC(=O)Cc1cccnc1N | -9.45% (inactive) |
| CN1CCCC2[C@@H]3CCC4=C(O)C(=O)CC[C@]4(C)C3CC[C@@]21C (stereo not given in full) | -6.05% (inactive) |
| c1ccc(B2OCC(C3OB(c4ccccc4)OC4COB(c5ccccc5)OC43)O2)cc1 (stereo not given) | -2.45% (inactive) |
| COc1ccc(/C=C2/SC(=Nc3ccccc3)N(NC(=O)Cc3ccccc3)C2=O)cc1 | -14.2% (inactive) |
| O=C(CC(=O)N(C(=O)/C=C\c1ccccc1)c1ccc(Cl)cc1)N1N=C(c2ccccc2)C(N=Nc2cccc([N+](=O)[O-])c2)C1=O (stereo not given) | 3.45% (inactive) |
| OCc1ccccc1O | 6.25% (inactive) |
| CCN(CC)CCSc1cc(C)c2ccc(N)nc2n1 | -24% (inactive) |
| CC(CN(C)C)C(=O)c1ccccc1C(=O)O (stereo not given) | -24.9% (inactive) |
| CC(C)c1ccc(C(=O)OCCBr)cc1 | -11.4% (inactive) |
| O=C1/C(=C/c2ccccc2)CCCC/C1=C\c1ccccc1 | 31% (inactive) |
